Calls of active or inactive are those of the source. The rule behind the calls is not given here.
assay: Counterscreen for Identifying a Potential Treatment of Ataxia-Telangiectasia: SAR for Probe; conditions: cell-free AlphaLISA pKAP1 detection artifact counterscreen; series mostly up to 154 µM; activity change: at the top concentration
Excerpt: NIH Chemical Genomics Center [NCGC] NIH Molecular Libraries Probe Centers Network [MLPCN] MLPCN Grant: MH089030-01 Assay Submitter (PI): Wei Zheng and Yosef Shiloh Ataxia-telangiectasia (A-T) is a devastating and progressive disease for which, there is no cure. Although A-T is a multisystem disease, it is stereotyped characterized by its neurological symptoms such as truncal ataxia, due to cerebellar cortical degeneration of the Purkinje and granule cells. Other symptoms of A-T are telangiectasias (dilated blood vessels), primary immunodeficiency, marked sensitivity to ionizing radiation (IR), chromosomal instability and predisposition to cancer. The underlying genetic cause of A-T is null mutations in the ATM (A-T mutated) gene. ATM is a nuclear serine/threonine kinase that functions as a master regulator of the cellular responses to double strand breaks (DSBs) in the DNA. Upon activation by DSBs, ATM phosphorylates a plethora of downstream targets, including KAP-1 on Ser82452. […] To screen for small molecules that will compensate for the loss of ATM in cells derived from A-T patients, we monitored KAP-1 phosphorylation as a readout for ATM-like activity using an AlphaLISA assay.
qHTS Assay Protocol: 1. […] Readout, EnVision, EnVision plate reader. […] EnVision protocol for 1536-well AlphaScreen read (30ms excitation, 100ms read), about 10 min/plate. […]

Row | SMILES | activity change
1 | CC(=O)c1c(O)c(C)c(O)c(Cc2c(O)c3c(c(C(=O)/C=C/c4ccccc4)c2O)OC(C)(C)C=C3)c1O | 13.5% (inactive)
